Test results: PubChem BioAssay (NCATS)
Records with an inconclusive call do not appear. Entries that show only a call come without a potency. The source made the active and inactive calls. Calls come from the whole dose curve; as a rule, active = well fitted curve in the direction sought with a large enough effect; inconclusive = small, poorly fitted or top-dose-only effect, or another doubt; inactive = no such curve, though single readings can be large; an effect the other way counts as inactive or inconclusive.

What was measured:
[1] = SW1088 Cancer Cell Toxicity qHTS against the NCATS CANVASS Library (AID 1347350); note: nearly all actives have a fitted effect of over 75% in size; note: potency is the fitted concentration of half-maximal effect
How it was run: (§1)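 Viability was assessed by adding CellTiter-Glo reagent to treated cultures and reading luminescence after 15min at room temperature. Treatment lasted 72 h at 37 degrees C/5% CO2, using an 11-point series on 1000 cells/well.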

[2] = U-118MG Cancer Cell Toxicity qHTS against the NCATS CANVASS Library (AID 1347351); note: potency is the fitted concentration of half-maximal effect
How it was run: as §1

[3] = COV-362 Cancer Cell Toxicity qHTS against the NCATS CANVASS Library (AID 1347352); note: potency is the fitted concentration of half-maximal effect
How it was run: (§2)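 Toxicity was measured as CellTiter-Glo luminescence after 72 h exposure to an 11-point compound series. Compound was added to 1000 cells/well 4 h after seeding.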

[4] = A2780 Cisplatin Sensitive Ovarian Cancer Cell Toxicity qHTS against the NCATS CANVASS Library (AID 1347353); note: nearly all actives have a fitted effect of over 60% in size; note: potency is the fitted concentration of half-maximal effect
How it was run: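 Cisplatin-sensitive A2780 ovarian cells (750/well) received compound in 11 concentrations, and were incubated 72 h at 37 °C. ATP content was measured by ATPLite luminescence; bortezomib served as control.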

[5] = UWB1.289-WTBRCA1 Cancer Cell Toxicity qHTS against the NCATS CANVASS Library (AID 1347354); note: potency is the fitted concentration of half-maximal effect
How it was run: as §2

[6] = HEK-293 Cancer Cell Toxicity qHTS against the NCATS CANVASS Library (AID 1347355); note: nearly all actives have a fitted effect of over 65% in size; note: potency is the fitted concentration of half-maximal effect
How it was run: as §2

[7] = tested on: NAD(P)H diaphorase (Clostridium kluyveri); experiment: Diaphorse counterscreen qHTS: Assay Interference Panel against the NCATS CANVASS Library (AID 1347362)
How it was run: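 Counterscreen for coupling-enzyme interference: resorufin fluorescence from resazurin/NADH turnover, read after 5 min at room temperature. Compounds were tested over an 11-point series after 15 min dark preincubation with diaphorase in PBS-Tween.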

[8] = SDT Cancer Cell Toxicity qHTS against the NCATS CANVASS Library (AID 1347365); note: nearly all actives have a fitted effect of over 60% in size; note: potency is the fitted concentration of half-maximal effect
How it was run: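 Cytotoxicity taken from CellTiterGlo ATP luminescence after 72 hr at 37C, 5% CO2. Canine glioma line SDT, 500 cells/well, treated at 11 concentrations; bortezomib dose series as control.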

[9] = G06 Cancer Cell Toxicity qHTS against the NCATS CANVASS Library (AID 1347368); note: nearly all actives have a fitted effect of over 60% in size; note: potency is the fitted concentration of half-maximal effect
How it was run: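 Viability measured by CellTiterGlo ATP luminescence after 72 hr at 37C, 5% CO2. Canine G06 glioma cells plated at 500/well. Compounds tested as 11-point qHTS titrations.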

[10] = target: Nuclear receptor subfamily 1 group I member 3 (Homo sapiens) (UniProt Q14994); experiment: qHTS for Constitutive Androstane Receptor (CAR) Antagonist screened against the NCATS CANVASS Library (AID 1347372); note: potency is the fitted concentration of half-maximal effect
How it was run: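 Antagonist mode: compound added alongside 50 nM CITCO to HepG2-hCAR-CYP2B6 reporter cells, 24hr at 37C. Viability by CellTiter-Fluor fluorescence, then CAR-driven luciferase by ONE-Glo luminescence.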

[11] = qHTS for Hypoxia signaling pathway (HIF-1) antagonists against the NCATS CANVASS Library (AID 1347374); note: nearly all actives have a fitted effect of over 60% in size; note: potency is the fitted concentration of half-maximal effect
How it was run: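 Antagonism scored as loss of CoCl2-driven (60 uM stock added) HRE beta-lactamase signal, read by CCF4 FRET at 460/530 nm. Compounds were tested in an 11-point series on ME-180 reporter cells for 17 hrs at 37C, with parallel CellTiter-Glo cytotoxicity.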

[12] = qHTS for Hypoxia signaling pathway (HIF-1) agonists against the NCATS CANVASS Library (AID 1347375)
How it was run: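 Beta-lactamase reporter under HRE control in ME-180 cells; compounds (11-point qHTS series) added after 5 hrs plating, then 17 hrs at 37C. FRET substrate read after 2 hr; same-well CellTiter-Glo luminescence gave viability and normalization.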

[13] = qHTS for H2AX Agonists against the NCATS CANVASS Library (AID 1347378);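 note: phospho-H2AX S139 level in CHO-K1 lysates by TR-FRET emission ratio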
How it was run: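 Following overnight seeding, CHO-K1 cells are incubated with a concentration series of compound for 3 hr at 37C (final DMSO 0.76%). Cells are then lysed, detection antibodies added, and emission ratio 665/620 nm recorded after 24 hr at room temperature.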

[14] = qHTS for Activators of p53 Stress Response Pathway screened against the NCATS CANVASS Library (AID 1347388); note: potency is the fitted concentration of half-maximal effect
How it was run: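 Beta-lactamase reporter driven by p53 response elements in HCT-116 cells, read as the 460 nm/530 nm emission ratio after CCF4 loading, following 16 h of exposure to an 11-point series. Cell viability was measured in the same wells by CellTiter-Glo luminescence.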

[15] = qHTS assay for small molecule disruptors of mitochondrial membrane potential screened against the NCATS CANVASS Library (AID 1347389); note: nearly all actives have a fitted effect of over 60% in size; note: potency is the fitted concentration of half-maximal effect
How it was run: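 Mitochondrial membrane potential in HepG2: 1 h compound treatment (11-point concentration series), 30 min m-MPI dye at 37C, then dual fluorescence of J-aggregates (ex 540/em 590) and monomers (ex 490/em 535); lower red/green ratio indicates depolarization.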

[16] = qHTS for activators of Nrf2/ARE signaling pathway screened against the NCATS CANVASS Library (AID 1347391); note: nearly all actives have a fitted effect of over 60% in size; note: potency is the fitted concentration of half-maximal effect
How it was run: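 Eleven-point qHTS, 16 h treatment of HepG2 cells carrying an ARE-driven beta-lactamase reporter; CCF4 ratio read (405 nm excitation, 460 and 530 nm emission), with CellTiter-Glo ATP luminescence for viability.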

[17] = qHTS for inhibitors of ER calcium dysfunction: SERCaMP assay screened against the NCATS CANVASS Library (AID 1347393); note: nearly all actives have a fitted effect of over 40% in size; note: potency is the fitted concentration of half-maximal effect
How it was run: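 Thapsigargin-induced ER calcium depletion drives GLuc-SERCaMP secretion from SH-SY5Y cells; compounds given 16 h beforehand were scored by lowered coelenterazine luminescence after 4 h challenge.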

[18] = qHTS for inhibitors of Wild type Zika virus screened against the NCATS CANVASS Library (AID 1347396); note: potency is the fitted concentration of half-maximal effect
How it was run: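 Using ATP-based luminescence (CellTiter Glo), this screen scores rescue of Vero 766 cells from wild-type Zika killing at 72 h post-infection. Compounds are tested in a concentration series.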

[19] = Redox Reaction Profiling qHTS: Assay Interference Panel against the NCATS CANVASS Library (AID 1347401)
How it was run: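 Redox-cycling liability assessed as DTT-driven conversion of resazurin (5 uM, with 200 uM DTT, HEPES pH 7.3) to fluorescent resorufin. Fluorescence at 525/598 nm measured initially and after 15 min dark incubation.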

[20] = Secretion counterscreen for inhibitors of the SERCaMP assay screened against the NCATS CANVASS Library (AID 1347390);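 note: light from luciferase secreted into medium read as a measure of general secretion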; note: potency is the fitted concentration of half-maximal effect
How it was run: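 Counterscreen identifying compounds that disrupt secretion, using SH-SY5Y cells with a constitutively secreted Gaussia luciferase reporter. A 20 h compound exposure (top 77 uM) precedes luminescent detection with coelenterazine.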

Sequence of Nuclear receptor subfamily 1 group I member 3 (Homo sapiens) (Q14994 whole entry, looked up): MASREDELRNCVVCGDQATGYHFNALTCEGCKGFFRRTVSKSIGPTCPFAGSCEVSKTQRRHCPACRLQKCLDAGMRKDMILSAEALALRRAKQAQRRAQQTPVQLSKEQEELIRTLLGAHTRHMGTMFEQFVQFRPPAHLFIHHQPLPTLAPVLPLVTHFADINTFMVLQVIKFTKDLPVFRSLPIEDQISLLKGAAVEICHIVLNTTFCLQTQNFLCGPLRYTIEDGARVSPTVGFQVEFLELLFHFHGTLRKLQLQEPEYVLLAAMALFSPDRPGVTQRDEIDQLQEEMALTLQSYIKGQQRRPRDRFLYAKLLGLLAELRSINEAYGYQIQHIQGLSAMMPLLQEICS

SMILES	Potency [1]	Potency [2]	Potency [3]	Potency [4]	Potency [5]	Potency [6]	Potency [7]	Potency [8]	Potency [9]	Potency [10]	Potency [11]	Potency [12]	Potency [13]	Potency [14]	Potency [15]	Potency [16]	Potency [17]	Potency [18]	Potency [19]	Potency [20]
C[C@]12CC[C@]3(C1)[C@H](CC2=O)CC(OC(=O)c1ccccc1)[C@H]1[C@@](CO)(C(=O)O)CCC[C@@]13C (stereo not given in full)	inactive	inactive	inactive	inactive	inactive	inactive	inactive	inactive	10.5 µM (active)	inactive	inactive	inactive	inactive	inactive	inactive	18.6 µM (active)	inactive	inactive	inactive	
O=C(O)Cc1c[nH]c2ccccc12	inactive	inactive	inactive	inactive	inactive	inactive	inactive	inactive		inactive	inactive	inactive	inactive	inactive	inactive	inactive	inactive	inactive	inactive	inactive
CCC[C@@H](C)/C=C(\C)[C@H](O)[C@H](C)/C=C/CC[C@@H](O)[C@H](C)[C@H](O)[C@H](C)[C@H](O)[C@H](C)[C@H]1O[C@H]([C@H](C)C(=O)O)CC[C@@H]1C	2.11 µM (active)	16.8 µM (active)	5.94 µM (active)		13.3 µM (active)	14.8 µM (active)	inactive	9.35 µM (active)			2.98 µM (active)		inactive		20.9 µM (active)		inactive		inactive	38.4 µM (active)
C/C=C/C=C/C1(O)C2C=C3C(=O)CC45C(=O)C(O)=C(C)C(=O)C4C1C1(C(=O)C(O)=C(C)C(=O)C351)C2C (stereo not given)	inactive	inactive	inactive	inactive	inactive	inactive	inactive	inactive	inactive	inactive	inactive	inactive	inactive	inactive	inactive	inactive	inactive	inactive		inactive
CCCCCCCCCCCCCCC[C@H](O)C[C@@H](O)C[C@@H](O)C[C@@H](O)C[C@@H](O)C[C@H]1CC=CC(=O)O1	1.49 µM (active)	2.11 µM (active)	3.34 µM (active)	0.743 µM (active)	3.34 µM (active)	5.26 µM (active)	inactive	2.96 µM (active)	2.64 µM (active)	8.31 µM (active)				inactive		inactive	inactive		inactive	8.6 µM (active)
C/C1=C\CC(=O)/C=C/C=C\c2csc(n2)[C@@H](C)NC(=O)C[C@@](S)([C@@H](C)C(=O)O)CC1	inactive	inactive	inactive	inactive	inactive	inactive		inactive	inactive	inactive		inactive		inactive	inactive	18.6 µM (active)		inactive		inactive
CCCCCCCCC[C@@H]1C[C@@H]2CC[C@H]3[C@@H](C(=O)OCCCCN=C(N)N)[C@@H](C)N=C(N1)N23	13.1 µM (active)	11.6 µM (active)	13 µM (active)			11.5 µM (active)	inactive	2.58 µM (active)	2.05 µM (active)					inactive	inactive	inactive	inactive	inactive	inactive	inactive
CO[C@@H]1C[C@@H](C[C@H]2CC[C@H](C)[C@H]([C@@H](C)C(=O)O)O2)O[C@]2(O[C@](C)([C@H]3CC[C@@](C)([C@@H]4O[C@@H]([C@H]5O[C@](C)(O)[C@H](C)C[C@@H]5C)C[C@@H]4C)O3)C[C@H]2C)[C@@H]1C	0.0168 µM (active)	5.3 µM (active)	4.72 µM (active)	0.0372 µM (active)	9.41 µM (active)	0.296 µM (active)		0.0935 µM (active)	0.132 µM (active)		2.11 µM (active)		inactive	3.71 µM (active)	18.6 µM (active)	inactive	inactive	1.04 µM (active)	inactive	0.484 µM (active)
CO[C@H]1/C=C/CC[C@@H](S[C@@H]2O[C@H](CO)[C@@H](O)[C@H](O)[C@H]2O)CC(=O)O[C@@H](/C(C)=C/[C@H](C)C(=O)CCCC2CC(=O)NC(=O)C2)[C@@H](C)[C@@H]1O				1.05 µM (active)		1.87 µM (active)	inactive	1.18 µM (active)	1.48 µM (active)	14.8 µM (active)	2.11 µM (active)	inactive		inactive	inactive	inactive	inactive	inactive		7.67 µM (active)
Cc1cc(O)cc2oc(C[C@H](C)O)cc(=O)c12	inactive	inactive	inactive	inactive	inactive	inactive	inactive	1.48 µM (active)		inactive	inactive	inactive	inactive	inactive	inactive	inactive	inactive	inactive	inactive	inactive
C=C1C(=O)C[C@H]2C[C@@H]1[C@]2(C)CCC=C(C)C	inactive	inactive	inactive		inactive		inactive			inactive	inactive	inactive	inactive	inactive	inactive	16.6 µM (active)	19.3 µM (active)	inactive	inactive	inactive
